Laboratory results: publication PMC5892938, “SARNAclust: Semi-automatic detection of RNA protein binding motifs from immunoprecipitation data”
In all, about 11,000 sequences were measured (“log2 fold change”: median about 0.00022, highest 2% from about 0.34 on). Some of the results follow.

Each sequence was assayed against GST-SBP-SLBP (stem-loop binding protein) (Homo sapiens, UniProt Q14493 1-270) (assay: targeted RNA Bind-n-Seq; RBNS binding buffer: 25 mM Tris pH 7.5, 150 mM KCl, 3 mM MgCl2, 0.1% Tween, 0.5 mg/mL BSA, 1 mM DTT; 27 nM protein, 750 pM RNA pool; temperature not stated; high values mean tight binding). Details: protein: recombinant; tags: N-terminal GST and SBP (pGEX6P1-SBP); structured_RNA.
Procedure, shortened: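 Read counts per sequence supply the binding signal, defined as the DEseq fold change on a binary-logarithm scale. These counts came from RNA of a designed, T7-transcribed oligo pool at 750 pM that bound 27 nM of GST-SBP-tagged protein, made in Rosetta(DE3) pLysS E. coli and glutathione-purified, in RBNS binding buffer. The bound RNA was reverse transcribed with a 10-nucleotide barcoded primer, PCR-amplified and sequenced on a MiSeq with 200-cycle paired-end reads, then processed with FLASH and HISAT2 and collapsed by barcode.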

Row | Sequence | binding signal [log2 fold change]
1 | GGUCACGUCUCAAUCAACUCCAAAGAGGGGGGGAAAACCCCUUUACCCUCCGUUUCAACAGCUCGCAGUCAAG | 0.395 ± 0.435
2 | GGUCACGUCUCAAUCAACUCCAAAGAGGGGGGGAAAACCCCUUUACCCUCAACCUCAACAGCUCGCAGUCAAG | 0.316 ± 0.391
3 | GGUCACGUCUCAAUCAACUCAGAAGAGGGGGGGAAAACCCCUUUACCCUCCAAAUCAACAGCUCGCAGUCAAG | 0.431 ± 0.433
4 | GGUCACGUCUCAAUCAACUCCAAAGAGGGGGGGAAAACCCCUUUACCCUCACUUUCAACAGCUCGCAGUCAAG | 0.398 ± 0.419
5 | GGUCACGUCUCAAUCAACUCCAAAGAGGGGGGGAAAACCCCUUUACCCUCCGCAUCAACAGCUCGCAGUCAAG | 0.352 ± 0.42
6 | GGUCACGUCUCAAUCAACUCCAAAGAGGGGGGGAAAACCCCUUUACCCUCGUCCUCAACAGCUCGCAGUCAAG | 0.369 ± 0.406
7 | GGUCACGUCUCAAUCAACUCCAAAGAGGGGGGGAAAACCCCUUUACCCUCCACAUCAACAGCUCGCAGUCAAG | 0.399 ± 0.418
8 | GGUCACGUCUCAAUCAACUCUUCCGAGGGGGGGAAAACCCCUUUACCCUCACUAUCAACAGCUCGCAGUCAAG | 0.347 ± 0.442
9 | GGUCACGUCUCAAUCAACUCUCCCGAGGGGGGGAAAACCCCUUUACCCUCACUAUCAACAGCUCGCAGUCAAG | 0.31 ± 0.449
10 | GGUCACGUCUCAAUCAACUCACACGAGGGGGGGAAAACCCCUUUACCCUCUCUAUCAACAGCUCGCAGUCAAG | 0.553 ± 0.407
11 | GGUCACGUCUCAAUCAACUCCAUCGAGGGGGGGAAAACCCCUUUACCCUCACUCUCAACAGCUCGCAGUCAAG | 0.322 ± 0.422
12 | GGUCACGUCUCAAUCAACUCUAUCGAGGGGGGGAAAACCCCUUUACCCUCACACUCAACAGCUCGCAGUCAAG | 0.573 ± 0.408
13 | GGUCACGUCUCAAUCAACUCAAUCGAGGGGGGGAAAACCCCUUUACCCUCACUCUCAACAGCUCGCAGUCAAG | 0.375 ± 0.412
14 | GGUCACGUCUCAAUCAACUCACACGAGGGGGGGAAAACCCCUUUACCCUCUACCUCAACAGCUCGCAGUCAAG | 0.472 ± 0.426
15 | GGUCACGUCUCAAUCAACUCUCUCGAGGGGGGGAAAACCCCUUUACCCUCACAAUCAACAGCUCGCAGUCAAG | 0.571 ± 0.435
16 | GGUCACGUCUCAAUCAACUCUACAGAGGGGGGGAAAACCCCUUUACCCUCACUCUCAACAGCUCGCAGUCAAG | 0.332 ± 0.424
17 | GGUCACGUCUCAAUCAACUCUAUCGAGGGGGGGAAAACCCCUUUACCCUCACAAUCAACAGCUCGCAGUCAAG | 0.599 ± 0.418
18 | GGUCACGUCUCAAUCAACUCCAUAGAGGGGGGGAAAACCCCUUUGCCCUCGAAAUCAACAGCUCGCAGUCAAG | 0.382 ± 0.389
19 | GGUCACGUCUCAAUCAACUCAAUAGAGGGGGGGAAAACCCCUUUGCCCUCGAAAUCAACAGCUCGCAGUCAAG | 0.399 ± 0.404
20 | GGUCACGUCUCAAUCAACUCAAUAGAGGGGGGGAAAACCCCUUUGCCCUCAACAUCAACAGCUCGCAGUCAAG | 0.421 ± 0.37
21 | GGUCACGUCUCAAUCAACUCAAUAGAGGGGGGGAAAACCCCUUUGCCCUCAAUCUCAACAGCUCGCAGUCAAG | 0.451 ± 0.42
22 | GGUCACGUCUCAAUCAACUCAUUAGAGGGGGGGAAAACCCCUUUGCCCUCAUACUCAACAGCUCGCAGUCAAG | 0.461 ± 0.451
23 | GGUCACGUCUCAAUCAACUCAUUAGAGGGGGGGAAAACCCCUUUGCCCUCAAAAUCAACAGCUCGCAGUCAAG | 0.487 ± 0.428
24 | GGUCACGUCUCAAUCAACUCCUUAGAGGGGGGGAAAACCCCUUUGCCCUCAUACUCAACAGCUCGCAGUCAAG | 0.464 ± 0.44

Row | Sequence | binding signal [log2 fold change]
25 | GGUCACGUCUCAAUCAACUCACUAGAGGGGGGGAAAACCCCUUUGCCCUCAUACUCAACAGCUCGCAGUCAAG | 0.37 ± 0.365
26 | GGUCACGUCUCAAUCAACUCACUAGAGGGGGGGAAAACCCCUUUGCCCUCCAACUCAACAGCUCGCAGUCAAG | 0.317 ± 0.385
27 | GGUCACGUCUCAAUCAACUCAUUAGAGGGGGGGAAAACCCCUUUGCCCUCACCUUCAACAGCUCGCAGUCAAG | 0.303 ± 0.392
28 | GGUCACGUCUCAAUCAACUCAUUAGAGGGGGGGAAAACCCCUUUGCCCUCAUCUUCAACAGCUCGCAGUCAAG | 0.356 ± 0.431
29 | GGUCACGUCUCAAUCAACUCCAUAGAGGGGGGGAAAACCCCUUUACCCUCAUUUUCAACAGCUCGCAGUCAAG | 0.342 ± 0.445
30 | GGUCACGUCUCAAUCAACUCCAUAGAGGGGGGGAAAACCCCUUUGCCCUCAAUUUCAACAGCUCGCAGUCAAG | 0.426 ± 0.447
31 | GGUCACGUCUCAAUCAACUCCAUAGAGGGGGGGAAAACCCCUUUGCCCUCAUUUUCAACAGCUCGCAGUCAAG | 0.381 ± 0.414
32 | GGUCACGUCUCAAUCAACUCAACAGAGGGGGGGAAAACCCCUUUACCCUCAUUUUCAACAGCUCGCAGUCAAG | 0.422 ± 0.451
33 | GGUCACGUCUCAAUCAACUCUUCAGAGGGGGGGAAAACCCCUUUGCCCUCAAUUUCAACAGCUCGCAGUCAAG | 0.337 ± 0.433
34 | GGUCACGUCUCAAUCAACUCUCCAGAGGGGGGGAAAACCCCUUUGCCCUCCAUUUCAACAGCUCGCAGUCAAG | 0.536 ± 0.422
35 | GGUCACGUCUCAAUCAACUCACACGAGGGGGGGAAAACCCCUUUACCCUCAUCCUCAACAGCUCGCAGUCAAG | 0.453 ± 0.432
36 | GGUCACGUCUCAAUCAACUCCUACGAGGGGGGGAAAACCCCUUUACCCUCAAAUUCAACAGCUCGCAGUCAAG | 0.442 ± 0.411
37 | GGUCACGUCUCAAUCAACUCCUACGAGGGGGGGAAAACCCCUUUACCCUCAACCUCAACAGCUCGCAGUCAAG | 0.619 ± 0.434
38 | GGUCACGUCUCAAUCAACUCCUACGAGGGGGGGAAAACCCCUUUACCCUCAUCAUCAACAGCUCGCAGUCAAG | 0.348 ± 0.402
39 | GGUCACGUCUCAAUCAACUCCUACGAGGGGGGGAAAACCCCUUUACCCUCAUAAUCAACAGCUCGCAGUCAAG | 0.382 ± 0.421
40 | GGUCACGUCUCAAUCAACUCAAUCUCAGGAGUUUACUCCUGCAAAGUCAACAGCUCGCAGUCAAG | 0.321 ± 0.217
41 | GGUCACGUCUCAAUCAACUCAGGUCCAGGAGUUUACUCCUGCAAAUUCAACAGCUCGCAGUCAAG | 0.356 ± 0.313
42 | GGUCACGUCUCAAUCAACUCAUUCCCAGGAGUUUACUCCUGUAAUUUCAACAGCUCGCAGUCAAG | 0.331 ± 0.233
43 | GGUCACGUCUCAAUCAACUCAUCUCCAGGAGUUUCCUCCUGCAUACUCAACAGCUCGCAGUCAAG | 0.323 ± 0.222
44 | GGUCACGUCUCAAUCAACUCAAUUCCAGGAGUUUCCUCCUGCAUUUUCAACAGCUCGCAGUCAAG | 0.321 ± 0.19
45 | GGUCACGUCUCAAUCAACUCUAGUCCAGGAGUUUACUCCUGUUUAUUCAACAGCUCGCAGUCAAG | 0.313 ± 0.255
46 | GGUCACGUCUCAAUCAACUCAUGUCCAGGAGUUUACUCCUGCAAUCUCAACAGCUCGCAGUCAAG | 0.371 ± 0.281
47 | GGUCACGUCUCAAUCAACUCAUCUUCAGGAGUUUGCUCCUGCAAUCUCAACAGCUCGCAGUCAAG | 0.328 ± 0.197
48 | GGUCACGUCUCAAUCAACUCAGGUCCAGGAGUUUACUCCUGCAAUUUCAACAGCUCGCAGUCAAG | 0.516 ± 0.297

Row | Sequence | binding signal [log2 fold change]
49 | GGUCACGUCUCAAUCAACUCUUCCCCAGGAGUUUACUCCUGCAUUUUCAACAGCUCGCAGUCAAG | 0.302 ± 0.227
50 | GGUCACGUCUCAAUCAACUCAACUCCAGGAGUUUACUCCUGUAAUCUCAACAGCUCGCAGUCAAG | 0.456 ± 0.227
51 | GGUCACGUCUCAAUCAACUCAUCGCCAGGAGUUUACUCCUGCUAAUUCAACAGCUCGCAGUCAAG | 0.301 ± 0.286
52 | GGUCACGUCUCAAUCAACUCAAGUCCAGGAGUUUUCUCCUGCAAAGUCAACAGCUCGCAGUCAAG | 0.447 ± 0.258
53 | GGUCACGUCUCAAUCAACUCAAUCCCAGGAGUUUUCUCCUGCAAUGUCAACAGCUCGCAGUCAAG | 0.317 ± 0.214
54 | GGUCACGUCUCAAUCAACUCUUCUCCCAGGGAAAGCCCUGGUUAACUCAACAGCUCGCAGUCAAG | 0.335 ± 0.269
55 | GGUCACGUCUCAAUCAACUCUUCUCCCAGGGAAACCCCUGGUUAUUUCAACAGCUCGCAGUCAAG | 0.372 ± 0.273
56 | GGUCACGUCUCAAUCAACUCUUCGCCCAGGGAAAGCCCUGGUUAUUUCAACAGCUCGCAGUCAAG | 0.464 ± 0.319
57 | GGUCACGUCUCAAUCAACUCUUCUCCCAGGGAAAGCCCUGGCAAUUUCAACAGCUCGCAGUCAAG | 0.428 ± 0.307
58 | GGUCACGUCUCAAUCAACUCAAUCUCCAGGGAAAACCCUGGCAAUGUCAACAGCUCGCAGUCAAG | 0.578 ± 0.314
59 | GGUCACGUCUCAAUCAACUCUAUCUCCAGGGAAAUCCCUGGUAAACUCAACAGCUCGCAGUCAAG | 0.306 ± 0.25
60 | GGUCACGUCUCAAUCAACUCAGUCUCCAGGGAAAUCCCUGGUAUUUUCAACAGCUCGCAGUCAAG | 0.347 ± 0.308
61 | GGUCACGUCUCAAUCAACUCUAUCUCCAGGGAAAUCCCUGGCAAUGUCAACAGCUCGCAGUCAAG | 0.418 ± 0.298
62 | GGUCACGUCUCAAUCAACUCAGUCUCCAGGGAAAUCCCUGGCAAUCUCAACAGCUCGCAGUCAAG | 0.4 ± 0.338
63 | GGUCACGUCUCAAUCAACUCAAUCUCCAGGGAAAGCCCUGGCAAUGUCAACAGCUCGCAGUCAAG | 0.309 ± 0.299
64 | GGUCACGUCUCAAUCAACUCUUUCUCCAGGGAAAUCCCUGGCUAUCUCAACAGCUCGCAGUCAAG | 0.375 ± 0.236
65 | GGUCACGUCUCAAUCAACUCUUCCCCCAGGGAAACCCCUGGCUAAUUCAACAGCUCGCAGUCAAG | 0.313 ± 0.254
66 | GGUCACGUCUCAAUCAACUCAUCUUCCAGGGAAAACCCUGGCUAAUUCAACAGCUCGCAGUCAAG | 0.36 ± 0.265
67 | GGUCACGUCUCAAUCAACUCAUUCCCCAGGGAAACCCCUGGCUAACUCAACAGCUCGCAGUCAAG | 0.341 ± 0.323
68 | GGUCACGUCUCAAUCAACUCAUUUUCCAGGGAAACCCCUGGCUAAUUCAACAGCUCGCAGUCAAG | 0.348 ± 0.267
69 | GGUCACGUCUCAAUCAACUCAUUCGCCAGGGAAACCCCUGGGUAUUUCAACAGCUCGCAGUCAAG | 0.329 ± 0.31
70 | GGUCACGUCUCAAUCAACUCAUACGAGGGGGGGAAAACCCCUUUACCCUCAAACUCAACAGCUCGCAGUCAAG | 0.382 ± 0.399
71 | GGUCACGUCUCAAUCAACUCAUACGAGGGGGGGAAAACCCCUUUACCCUCAAAUUCAACAGCUCGCAGUCAAG | 0.598 ± 0.45
72 | GGUCACGUCUCAAUCAACUCAUACGAGGGGGGGAAAACCCCUUUACCCUCAAUAUCAACAGCUCGCAGUCAAG | 0.313 ± 0.436
